This note sets out measurements from paper PMC7862700, “An all-to-all approach to the identification of sequence-specific readers for epigenetic DNA modifications on cytosine”.

What all share (assay): DAPPL (digital affinity profiling via proximity ligation, sequencing); 10 mM Tris-HCl pH 7.5, 50 mM NaCl, 1 mM DTT, 4% glycerol, room temperature, 30 min; GST-TFs on glutathione beads, 16-mer random dsDNA library, 0.1% formaldehyde crosslink after washing; high values mean tight binding
One assay deals with T1, FEV (Homo sapiens, UniProt Q99581 1-238).
T1 sequence: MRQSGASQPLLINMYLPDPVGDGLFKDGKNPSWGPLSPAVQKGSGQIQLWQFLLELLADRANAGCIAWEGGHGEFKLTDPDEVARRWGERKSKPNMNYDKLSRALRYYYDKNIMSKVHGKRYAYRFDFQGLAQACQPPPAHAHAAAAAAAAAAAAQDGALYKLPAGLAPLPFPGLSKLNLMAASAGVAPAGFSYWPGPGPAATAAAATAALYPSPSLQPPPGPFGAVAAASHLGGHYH
The conditions noted are these: protein: recombinant; tags: N-terminal GST; dsDNA, one strand shown. The gist of the method: (§1)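 Binding signal is given per hexamer as its read frequency for a factor divided by its frequency in the tag-only sample. GST-fused human transcription factors were expressed in yeast, captured on glutathione beads, barcoded with DNA and pooled with that sample, then incubated with 200 nmole of a 16-mer random double-stranded DNA library in Tris/NaCl/DTT/glycerol buffer for 30 min at room temperature. The pools were then washed, crosslinked, proximity-ligated, amplified by PCR and sequenced on an Illumina NextSeq500.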

Another assay addresses ETV5 (Homo sapiens, UniProt P41161 1-510). The conditions noted are these: protein: recombinant; tags: N-terminal GST; dsDNA, one strand shown. An outline of the steps:
as §1

A further assay has as its target HSF1 (Homo sapiens, UniProt Q00613 1-529). The settings on record: protein: recombinant; tags: N-terminal GST; chain copies: 3; dsDNA, one strand shown. An outline of the steps:
as §1

The target of another assay is T2, SPIC (Homo sapiens, UniProt Q8N5J4 1-248).
T2 sequence: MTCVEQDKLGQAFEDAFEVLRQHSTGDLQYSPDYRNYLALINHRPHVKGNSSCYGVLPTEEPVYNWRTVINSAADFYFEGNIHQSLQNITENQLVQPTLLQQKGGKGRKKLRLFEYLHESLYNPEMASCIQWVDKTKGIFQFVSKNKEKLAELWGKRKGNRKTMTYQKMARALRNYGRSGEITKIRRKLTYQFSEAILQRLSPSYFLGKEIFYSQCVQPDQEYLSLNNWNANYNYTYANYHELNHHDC
The conditions noted are these: protein: recombinant; tags: N-terminal GST; dsDNA, one strand shown. An outline of the steps: as §1

A further assay concerns the target ELF4 (Homo sapiens, UniProt Q99607 1-663). The settings on record: protein: recombinant; tags: N-terminal GST; dsDNA, one strand shown. An outline of the steps:
as §1

The target in the next assay is T3, ELK4 (Homo sapiens, UniProt P28324-2 1-405).
T3 sequence: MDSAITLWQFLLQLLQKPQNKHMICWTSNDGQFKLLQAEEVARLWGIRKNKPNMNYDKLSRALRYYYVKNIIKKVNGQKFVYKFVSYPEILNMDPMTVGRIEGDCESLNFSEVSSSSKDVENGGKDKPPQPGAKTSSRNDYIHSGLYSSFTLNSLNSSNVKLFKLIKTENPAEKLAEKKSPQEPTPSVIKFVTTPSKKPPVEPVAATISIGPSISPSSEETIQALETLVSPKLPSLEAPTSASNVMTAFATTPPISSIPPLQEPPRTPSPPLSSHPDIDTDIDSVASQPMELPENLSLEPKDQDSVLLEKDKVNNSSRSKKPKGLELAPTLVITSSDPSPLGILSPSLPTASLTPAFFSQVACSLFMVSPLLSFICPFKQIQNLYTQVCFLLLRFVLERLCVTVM
The conditions noted are these: protein: recombinant; tags: N-terminal GST; dsDNA, one strand shown. An outline of the steps: as §1

The target in the next assay is T4, ETV2 (Homo sapiens, UniProt O00321 1-342).
T4 sequence: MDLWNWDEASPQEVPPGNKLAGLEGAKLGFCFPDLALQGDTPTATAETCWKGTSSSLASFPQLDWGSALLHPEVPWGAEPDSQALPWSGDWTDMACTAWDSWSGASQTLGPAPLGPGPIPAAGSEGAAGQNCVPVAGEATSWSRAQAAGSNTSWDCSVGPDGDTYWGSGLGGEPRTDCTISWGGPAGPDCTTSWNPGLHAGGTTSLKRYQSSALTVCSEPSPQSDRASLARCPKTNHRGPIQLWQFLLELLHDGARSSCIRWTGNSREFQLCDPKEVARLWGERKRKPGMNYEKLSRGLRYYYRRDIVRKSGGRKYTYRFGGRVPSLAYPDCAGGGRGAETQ
The settings on record: protein: recombinant; tags: N-terminal GST; dsDNA, one strand shown. The gist of the method:
as §1

A further assay addresses T5, ELF3 (Homo sapiens, UniProt P78545 1-371).
T5 sequence: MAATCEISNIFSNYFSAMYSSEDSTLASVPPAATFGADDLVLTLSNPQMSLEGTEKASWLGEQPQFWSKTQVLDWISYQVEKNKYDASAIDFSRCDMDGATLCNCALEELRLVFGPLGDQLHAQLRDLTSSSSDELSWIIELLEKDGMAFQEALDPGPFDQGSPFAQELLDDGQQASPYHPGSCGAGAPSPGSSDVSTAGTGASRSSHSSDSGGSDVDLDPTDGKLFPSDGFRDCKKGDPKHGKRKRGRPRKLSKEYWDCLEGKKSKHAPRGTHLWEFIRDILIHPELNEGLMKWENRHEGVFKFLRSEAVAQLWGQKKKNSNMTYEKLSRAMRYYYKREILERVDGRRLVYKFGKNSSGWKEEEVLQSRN
The settings on record: protein: recombinant; tags: N-terminal GST; dsDNA, one strand shown. An outline of the steps: as §1

Another assay addresses CRX (Homo sapiens, UniProt O43186 1-299). The settings on record: protein: recombinant; tags: N-terminal GST; dsDNA, one strand shown. An outline of the steps:
as §1

A further assay concerns the target ETV1 (Homo sapiens, UniProt P50549 1-477). The conditions noted are these: protein: recombinant; tags: N-terminal GST; dsDNA, one strand shown. An outline of the steps: as §1
The next assay deals with T6, ERF (Homo sapiens, UniProt P50548 1-548).
T6 sequence: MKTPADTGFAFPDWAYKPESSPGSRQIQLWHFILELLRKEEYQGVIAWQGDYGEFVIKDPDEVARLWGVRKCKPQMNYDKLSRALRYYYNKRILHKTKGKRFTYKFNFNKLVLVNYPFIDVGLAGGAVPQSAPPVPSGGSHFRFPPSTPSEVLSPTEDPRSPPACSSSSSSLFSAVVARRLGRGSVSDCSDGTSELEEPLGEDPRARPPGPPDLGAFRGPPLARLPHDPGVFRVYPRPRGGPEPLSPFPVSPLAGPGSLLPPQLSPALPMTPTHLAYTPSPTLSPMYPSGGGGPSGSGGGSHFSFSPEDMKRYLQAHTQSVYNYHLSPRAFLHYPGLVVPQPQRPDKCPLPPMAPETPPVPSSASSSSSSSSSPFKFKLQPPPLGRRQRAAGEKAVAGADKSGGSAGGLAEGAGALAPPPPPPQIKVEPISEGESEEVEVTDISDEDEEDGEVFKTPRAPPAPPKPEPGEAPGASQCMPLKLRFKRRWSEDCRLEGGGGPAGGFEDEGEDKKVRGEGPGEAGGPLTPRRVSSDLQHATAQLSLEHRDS
The conditions noted are these: protein: recombinant; tags: N-terminal GST; dsDNA, one strand shown. The gist of the method:
as §1

A further assay addresses T7, ETV3L (Homo sapiens, UniProt Q6ZN32 1-361).
T7 sequence: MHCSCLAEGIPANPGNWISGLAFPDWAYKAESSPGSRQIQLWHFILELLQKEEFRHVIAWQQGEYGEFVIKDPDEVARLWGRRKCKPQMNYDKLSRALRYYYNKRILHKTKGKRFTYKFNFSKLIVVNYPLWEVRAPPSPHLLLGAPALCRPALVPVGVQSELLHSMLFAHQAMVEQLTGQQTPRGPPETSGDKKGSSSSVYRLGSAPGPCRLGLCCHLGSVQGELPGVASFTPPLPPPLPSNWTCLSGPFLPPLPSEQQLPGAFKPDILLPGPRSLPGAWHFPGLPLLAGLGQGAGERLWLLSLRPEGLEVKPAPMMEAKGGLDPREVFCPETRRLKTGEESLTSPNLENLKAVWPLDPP
The settings on record: protein: recombinant; tags: N-terminal GST; dsDNA, one strand shown. The gist of the method: as §1

The target of another assay is T8, ETS2 (Homo sapiens, UniProt P15036 1-469).
T8 sequence: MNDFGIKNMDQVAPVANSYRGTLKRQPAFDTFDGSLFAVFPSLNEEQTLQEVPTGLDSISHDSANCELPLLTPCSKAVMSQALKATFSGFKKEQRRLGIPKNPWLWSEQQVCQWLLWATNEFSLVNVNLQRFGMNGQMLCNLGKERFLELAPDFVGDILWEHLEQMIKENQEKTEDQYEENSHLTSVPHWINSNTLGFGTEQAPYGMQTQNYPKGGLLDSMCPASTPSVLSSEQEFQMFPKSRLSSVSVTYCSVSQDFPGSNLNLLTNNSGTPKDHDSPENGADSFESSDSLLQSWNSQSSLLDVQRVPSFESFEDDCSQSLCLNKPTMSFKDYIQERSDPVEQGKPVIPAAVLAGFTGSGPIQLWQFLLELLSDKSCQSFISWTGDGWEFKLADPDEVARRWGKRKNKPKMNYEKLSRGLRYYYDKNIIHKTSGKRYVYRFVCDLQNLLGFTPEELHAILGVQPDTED
The conditions noted are these: protein: recombinant; tags: N-terminal GST; dsDNA, one strand shown. An outline of the steps:
as §1

For a further assay, the target named is T9, SPDEF (Homo sapiens, UniProt O95238 1-335).
T9 sequence: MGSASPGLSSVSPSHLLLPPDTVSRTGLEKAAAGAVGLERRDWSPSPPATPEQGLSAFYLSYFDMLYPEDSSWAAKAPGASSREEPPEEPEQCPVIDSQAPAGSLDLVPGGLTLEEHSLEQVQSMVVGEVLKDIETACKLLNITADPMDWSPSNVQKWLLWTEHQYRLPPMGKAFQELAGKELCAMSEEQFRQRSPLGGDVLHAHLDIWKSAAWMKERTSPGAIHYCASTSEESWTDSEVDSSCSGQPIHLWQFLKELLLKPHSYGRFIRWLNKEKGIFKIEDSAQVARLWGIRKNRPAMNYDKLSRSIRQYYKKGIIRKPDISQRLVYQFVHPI
The settings on record: protein: recombinant; tags: N-terminal GST; dsDNA, one strand shown. An outline of the steps: as §1

The target in the next assay is T10, ETV7 (Homo sapiens, UniProt Q9Y603 1-341).
T10 sequence: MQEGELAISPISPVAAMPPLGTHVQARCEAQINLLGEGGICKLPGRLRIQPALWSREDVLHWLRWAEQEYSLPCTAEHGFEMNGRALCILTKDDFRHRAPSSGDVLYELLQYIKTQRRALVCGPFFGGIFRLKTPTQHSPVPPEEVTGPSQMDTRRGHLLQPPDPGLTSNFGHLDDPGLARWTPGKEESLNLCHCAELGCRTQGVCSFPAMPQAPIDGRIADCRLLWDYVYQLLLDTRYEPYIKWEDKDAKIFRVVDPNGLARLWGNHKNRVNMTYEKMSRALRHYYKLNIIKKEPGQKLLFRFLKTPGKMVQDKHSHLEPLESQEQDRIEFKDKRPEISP
The conditions noted are these: protein: recombinant; tags: N-terminal GST; dsDNA, one strand shown. An outline of the steps:
as §1

The next assay has as its target T11, ELF5 (Homo sapiens, UniProt Q9UKW6-2 1-255).
T11 sequence: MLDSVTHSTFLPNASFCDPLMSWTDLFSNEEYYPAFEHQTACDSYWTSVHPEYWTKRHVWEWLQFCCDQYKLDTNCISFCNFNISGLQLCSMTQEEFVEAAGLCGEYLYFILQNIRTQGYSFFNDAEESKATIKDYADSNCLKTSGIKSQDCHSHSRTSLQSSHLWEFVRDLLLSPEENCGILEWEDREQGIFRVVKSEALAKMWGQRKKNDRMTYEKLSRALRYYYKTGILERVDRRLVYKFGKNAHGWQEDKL
The conditions noted are these: protein: recombinant; tags: N-terminal GST; dsDNA, one strand shown. The gist of the method:
as §1

A further assay concerns the target T12, ETV3 (Homo sapiens, UniProt P41162-2 1-143).
T12 sequence: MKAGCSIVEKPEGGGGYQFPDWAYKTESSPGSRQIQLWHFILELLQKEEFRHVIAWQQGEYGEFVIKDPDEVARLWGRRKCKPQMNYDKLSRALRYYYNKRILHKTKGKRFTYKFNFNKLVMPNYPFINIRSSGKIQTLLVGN
The settings on record: protein: recombinant; tags: N-terminal GST; dsDNA, one strand shown. The gist of the method:
as §1

Another assay deals with ETV6 (Homo sapiens, UniProt P41212 1-452). The conditions noted are these: protein: recombinant; tags: N-terminal GST; dsDNA, one strand shown. The gist of the method:
as §1

Chain of ETV5 (P41161 whole entry): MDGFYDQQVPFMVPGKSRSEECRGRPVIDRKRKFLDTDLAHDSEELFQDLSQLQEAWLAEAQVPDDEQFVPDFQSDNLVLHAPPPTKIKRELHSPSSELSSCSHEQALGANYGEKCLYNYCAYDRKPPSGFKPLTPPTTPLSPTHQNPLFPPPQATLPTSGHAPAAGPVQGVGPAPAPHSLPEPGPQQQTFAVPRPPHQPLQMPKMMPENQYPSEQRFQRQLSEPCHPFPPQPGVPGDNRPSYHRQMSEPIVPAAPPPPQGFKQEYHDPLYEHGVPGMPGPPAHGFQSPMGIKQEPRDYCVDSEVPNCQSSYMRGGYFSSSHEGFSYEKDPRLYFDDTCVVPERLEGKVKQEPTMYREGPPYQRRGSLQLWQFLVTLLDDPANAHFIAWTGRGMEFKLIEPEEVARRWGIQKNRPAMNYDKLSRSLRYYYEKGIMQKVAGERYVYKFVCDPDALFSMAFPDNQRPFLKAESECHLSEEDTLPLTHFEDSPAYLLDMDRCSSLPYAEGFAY
Chain of ETV1 (P50549 whole entry): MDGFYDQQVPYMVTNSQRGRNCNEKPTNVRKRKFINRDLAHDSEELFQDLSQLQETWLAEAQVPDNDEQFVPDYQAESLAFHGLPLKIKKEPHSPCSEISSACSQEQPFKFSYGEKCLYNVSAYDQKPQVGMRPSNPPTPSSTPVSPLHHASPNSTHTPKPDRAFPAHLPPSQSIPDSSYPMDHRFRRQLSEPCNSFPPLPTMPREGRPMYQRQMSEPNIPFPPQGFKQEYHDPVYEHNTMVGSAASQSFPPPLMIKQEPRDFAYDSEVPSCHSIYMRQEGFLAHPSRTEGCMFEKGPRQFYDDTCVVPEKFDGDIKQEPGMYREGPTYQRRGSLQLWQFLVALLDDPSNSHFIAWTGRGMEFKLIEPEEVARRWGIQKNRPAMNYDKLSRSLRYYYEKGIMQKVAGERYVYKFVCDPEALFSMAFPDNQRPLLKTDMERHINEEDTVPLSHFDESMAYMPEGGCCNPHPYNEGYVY
Chain of ELF4 (Q99607 whole entry): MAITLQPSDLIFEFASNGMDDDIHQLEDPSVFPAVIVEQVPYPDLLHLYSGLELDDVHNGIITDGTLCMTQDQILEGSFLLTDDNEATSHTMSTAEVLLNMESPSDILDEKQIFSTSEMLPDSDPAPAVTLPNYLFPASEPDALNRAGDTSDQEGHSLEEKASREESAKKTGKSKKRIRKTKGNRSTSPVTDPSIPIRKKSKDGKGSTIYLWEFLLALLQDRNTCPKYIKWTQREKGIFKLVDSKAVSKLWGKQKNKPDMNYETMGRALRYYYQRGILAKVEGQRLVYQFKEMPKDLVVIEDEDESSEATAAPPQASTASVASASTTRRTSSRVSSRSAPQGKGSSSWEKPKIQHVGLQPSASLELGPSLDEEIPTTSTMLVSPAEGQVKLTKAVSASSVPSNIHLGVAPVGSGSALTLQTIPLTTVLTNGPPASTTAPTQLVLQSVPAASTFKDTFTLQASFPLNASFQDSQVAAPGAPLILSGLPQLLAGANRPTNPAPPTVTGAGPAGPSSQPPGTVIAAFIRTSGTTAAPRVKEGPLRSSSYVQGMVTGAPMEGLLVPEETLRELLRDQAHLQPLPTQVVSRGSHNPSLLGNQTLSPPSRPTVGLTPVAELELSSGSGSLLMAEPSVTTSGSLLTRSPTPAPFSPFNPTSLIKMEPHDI
Chain of CRX (O43186 whole entry): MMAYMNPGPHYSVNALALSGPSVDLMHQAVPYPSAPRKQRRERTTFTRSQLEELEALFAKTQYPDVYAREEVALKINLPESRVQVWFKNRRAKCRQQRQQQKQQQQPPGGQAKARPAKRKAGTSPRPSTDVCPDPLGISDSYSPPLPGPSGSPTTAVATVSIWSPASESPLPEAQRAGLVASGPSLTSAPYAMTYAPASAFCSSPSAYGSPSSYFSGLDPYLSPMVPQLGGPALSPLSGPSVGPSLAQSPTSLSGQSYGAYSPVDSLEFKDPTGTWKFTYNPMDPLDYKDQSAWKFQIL
Chain of ETV6 (P41212 whole entry): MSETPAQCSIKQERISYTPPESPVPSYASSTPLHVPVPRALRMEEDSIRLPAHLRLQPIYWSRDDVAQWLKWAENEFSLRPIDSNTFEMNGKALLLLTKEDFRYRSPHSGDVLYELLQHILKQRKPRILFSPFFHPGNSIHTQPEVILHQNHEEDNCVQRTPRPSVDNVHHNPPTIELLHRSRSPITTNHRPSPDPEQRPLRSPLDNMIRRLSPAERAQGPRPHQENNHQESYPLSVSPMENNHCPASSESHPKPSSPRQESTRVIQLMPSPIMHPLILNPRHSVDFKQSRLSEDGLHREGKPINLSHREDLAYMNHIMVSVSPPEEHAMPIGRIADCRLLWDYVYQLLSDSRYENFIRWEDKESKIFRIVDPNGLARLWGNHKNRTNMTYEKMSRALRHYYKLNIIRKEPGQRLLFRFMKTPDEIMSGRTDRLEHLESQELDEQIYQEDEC
Chain of HSF1 (Q00613 whole entry): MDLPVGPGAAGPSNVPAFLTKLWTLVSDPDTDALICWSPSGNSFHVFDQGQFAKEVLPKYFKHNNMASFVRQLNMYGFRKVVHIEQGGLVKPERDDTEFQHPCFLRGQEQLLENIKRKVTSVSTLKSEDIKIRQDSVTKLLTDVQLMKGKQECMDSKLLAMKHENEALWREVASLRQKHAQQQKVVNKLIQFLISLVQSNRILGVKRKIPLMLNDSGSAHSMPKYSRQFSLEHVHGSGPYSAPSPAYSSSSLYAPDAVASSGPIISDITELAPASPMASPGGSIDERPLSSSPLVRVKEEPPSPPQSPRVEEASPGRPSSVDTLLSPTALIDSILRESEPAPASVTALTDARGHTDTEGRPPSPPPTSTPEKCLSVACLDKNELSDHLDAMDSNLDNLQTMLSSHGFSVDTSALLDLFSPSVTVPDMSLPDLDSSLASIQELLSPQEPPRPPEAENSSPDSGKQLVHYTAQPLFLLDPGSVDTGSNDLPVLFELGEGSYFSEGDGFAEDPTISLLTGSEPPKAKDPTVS

As for ACTTCT, the binding signal in the assay with FEV was 1.4 fold enrichment (6-mer frequency, TF over GST control); in the assay with ETV5, 1.45 fold enrichment (6-mer frequency, TF over GST control); in the assay with HSF1, 2.1 fold enrichment (6-mer frequency, TF over GST control); with SPIC, 1.47 fold enrichment (6-mer frequency, TF over GST control); with ELF4 it was 1.49 fold enrichment (6-mer frequency, TF over GST control); with ELK4, 1.83 fold enrichment (6-mer frequency, TF over GST control). Further, the binding signal is 1.37 fold enrichment (6-mer frequency, TF over GST control) with ETV2; 1.45 fold enrichment (6-mer frequency, TF over GST control) with ELF3; 1.55 fold enrichment (6-mer frequency, TF over GST control) with CRX; 1.47 fold enrichment (6-mer frequency, TF over GST control) with ETV1; 1.35 fold enrichment (6-mer frequency, TF over GST control) in the assay with ERF; 1.65 fold enrichment (6-mer frequency, TF over GST control) with ETV3L. The binding signal in the assay with ETS2 is 1.4 fold enrichment (6-mer frequency, TF over GST control); with SPDEF it was 1.21 fold enrichment (6-mer frequency, TF over GST control); with ETV7 it was 1.5 fold enrichment (6-mer frequency, TF over GST control); with ELF5, 1.58 fold enrichment (6-mer frequency, TF over GST control); with ETV3, 1.36 fold enrichment (6-mer frequency, TF over GST control); with ETV6, 1.58 fold enrichment (6-mer frequency, TF over GST control).
